MPTP inh: permeability transition pore inhibition | inhibition, % at 10 µM | actives 1.4% (n = 360,000) | isolated mouse mitochondria, Ca2+ swelling absorbance, 30 min;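 active means inhibition of 50% or more, scaled per plate between neutral and stimulator controls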
GRIN3A LBD mod: modulators (binders) of human NR3A ligand-binding domain. Tm shift relative to glycine control, % at 25 µM. actives 2.5% (n = 340,000). NR3A LBD differential scanning fluorimetry, Tm shift; 0% = protein alone, 100% = glycine-bound protein;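 active means melting temperature shift of at least 10% of the positive control shift, at one fixed dose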
Mdm2-MdmX inh: disrupts the human Mdm2-MdmX interaction | SaOS-2 split-luciferase Mdm2/MdmX complementation, luminescence | actives 3% (n = 330,000) | AID 485346 | inhibition, % at 8 µM;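 active means inhibition of at least 50% at 8 µM in the primary screen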
Target sequence (O15151 whole entry, looked up): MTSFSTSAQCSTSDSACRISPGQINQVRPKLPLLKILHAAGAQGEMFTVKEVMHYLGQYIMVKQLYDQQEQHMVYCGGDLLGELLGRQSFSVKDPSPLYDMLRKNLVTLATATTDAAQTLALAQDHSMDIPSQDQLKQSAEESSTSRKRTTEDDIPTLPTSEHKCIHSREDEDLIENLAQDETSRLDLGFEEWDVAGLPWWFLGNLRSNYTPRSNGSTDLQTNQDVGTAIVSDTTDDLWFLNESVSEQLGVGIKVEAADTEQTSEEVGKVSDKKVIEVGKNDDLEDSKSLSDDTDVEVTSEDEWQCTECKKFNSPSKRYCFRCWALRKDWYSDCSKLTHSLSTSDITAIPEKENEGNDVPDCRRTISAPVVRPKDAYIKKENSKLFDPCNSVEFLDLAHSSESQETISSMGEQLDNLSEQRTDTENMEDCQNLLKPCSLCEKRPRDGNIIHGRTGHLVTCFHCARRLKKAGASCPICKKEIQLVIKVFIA
Target sequence (Q00987 whole entry, looked up): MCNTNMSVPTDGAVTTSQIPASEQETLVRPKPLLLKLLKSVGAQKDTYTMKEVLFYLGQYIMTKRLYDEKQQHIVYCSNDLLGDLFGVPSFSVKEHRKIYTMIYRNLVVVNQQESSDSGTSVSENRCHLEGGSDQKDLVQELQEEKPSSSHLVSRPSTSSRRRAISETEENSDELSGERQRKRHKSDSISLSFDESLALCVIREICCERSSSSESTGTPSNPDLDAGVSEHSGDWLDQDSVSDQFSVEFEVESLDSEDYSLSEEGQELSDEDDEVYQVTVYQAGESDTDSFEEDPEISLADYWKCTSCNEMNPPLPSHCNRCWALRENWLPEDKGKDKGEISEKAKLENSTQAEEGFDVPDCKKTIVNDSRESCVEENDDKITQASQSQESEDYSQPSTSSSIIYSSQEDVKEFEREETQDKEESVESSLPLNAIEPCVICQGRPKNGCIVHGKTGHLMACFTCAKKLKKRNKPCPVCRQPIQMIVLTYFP
Beta apoptosis: blocks beta cell apoptosis | INS-1E cytokine-induced death, ATP luminescence, 48 h; percent of positive-control rescue, neutral wells zero | protection from apoptosis, % (concentration not given with the values) | actives 0.8% (n = 300,000) | AID 435005;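 active means Every replicate reaches about 75%, or at least half do and their mean reaches it too, limit read from the data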;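 further: higher means more ATP so stronger rescue from cytokine killing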
SKKanGAS inh: SKKanGAS growth inhibition. inhibition, % at 7.5 µM. actives 1.3% (n = 300,000). S. pyogenes SKKanGAS, kanamycin growth, BacTiter-Glo, 6 h;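 active means mean replicate score, as percent of positive control median, at least 50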;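 further: strain carries kanamycin resistance gene driven by streptokinase promoter and grows in 40 µg/ml kanamycin; loss of luminescence reflects streptokinase promoter inhibition or plain growth inhibition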
CSC inhib: blocks cancer stem cells; cancer stem cell-like cells viability, luminescence; inhibition, % at 7.5 µM; actives 1.1% (n = 300,000); AID 2717; in the data active means inhibition above about 75%; tested in HMLE shEcad cells
Mdm2 MdmX conf: confirmation of human Mdm2/MdmX interaction inhibitors. shares compounds with Mdm2-MdmX inh. Mdm2-MdmX binding, luminescent assay. inhibition, % at 8 µM. actives 55% (n = 10,000); in the data active means inhibition above about 40%
FLuc counter: inhibits full-length luciferase, flagging false Mdm2/MdmX hits; actives 77% (n = 6,200); SaOS-2 full-length luciferase counterscreen, luminescence; AID 504607; shares compounds with Mdm2-MdmX inh; inhibition, % at 8 µM;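 active means mean inhibition at 8 µM reaching about 37%, which flags the compound as non-specific, limit read from the data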;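 further: p53-null SaOS-2 cells with luciferase driven by a doxycycline-inducible promoter; compound on cells about two nights before reading with doxycycline added after day one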
Large screens that a line does not name were inactive (follow-up assays come after a bar, where shown); ! = not confirmed by another sample. Rows were chosen to be rich in hits. Some 6.9% of all compounds tested hit in one or more screens of this group.

Cc1cc([N+](=O)[O-])ccc1-c1ccc(/C=N/NC(=O)c2ccc(Br)o2)o1	GRIN3A LBD mod 27, Mdm2-MdmX inh 95, CSC inhib 88 | Mdm2 MdmX conf inactive
CCc1nc2ccc(C(=O)NCCc3ccccn3)cn2c1N(C)Cc1cccs1	none (no result: GRIN3A LBD mod, Mdm2-MdmX inh, Beta apoptosis, SKKanGAS inh, CSC inhib)
Cc1nc(NCc2ccco2)c2c(C)c(C)sc2n1	Mdm2-MdmX inh 100, CSC inhib 98 | Mdm2 MdmX conf 96 | FLuc counter 54
O=C(N/N=C/c1ccc(Sc2nc3ccccc3[nH]2)o1)c1ccncc1	none
O=C(CC1Sc2ccccc2NC1=O)NCc1ccccc1 (centres undefined)	none
CCN(CC(=O)Nc1c(F)cccc1F)C(=O)CSc1nc(C)cc(C)n1	none (no result: CSC inhib)
C[C@H](CO)N1C[C@H](C)[C@@H](CN(C)S(=O)(=O)c2ccccc2)Oc2c(NC(=O)Nc3ccccc3)cccc2C1=O	none (no result: Beta apoptosis, SKKanGAS inh, CSC inhib)
COc1ccccc1Nc1nc(N)nc(CCl)n1	Mdm2-MdmX inh 72 | Mdm2 MdmX conf 68 | FLuc counter 54
NC(=O)c1ccc(Nc2ccc([N+](=O)[O-])cc2[N+](=O)[O-])cc1	none
CN(C)S(=O)(=O)c1cccc(C(=O)NCCOC(=O)c2cc(F)c(F)cc2Cl)c1	none (no result: Beta apoptosis)
O=C1NC(=Nc2ccccc2)S/C1=C\c1cccnc1	none (no result: Beta apoptosis)
Cc1ccc(C(=O)Cn2c(C(=O)/C=C/c3ccccc3)nc3ccccc32)cc1	Mdm2-MdmX inh 55.5 | Mdm2 MdmX conf 55.0 | FLuc counter 52.9
Cc1cccc(C(O)(C(=O)NNc2ccc3ccccc3n2)c2cccc(C)c2)c1	Mdm2-MdmX inh 53.2 (no result: CSC inhib) | Mdm2 MdmX conf inactive
O=C1c2cccc3c([N+](=O)[O-])ccc(c23)C(=O)N1c1ccc(Cl)cn1	Mdm2-MdmX inh 100.3, CSC inhib 112.0 | Mdm2 MdmX conf 100.2 | FLuc counter 53.7
CCOc1ccc(N(CC(=O)Nc2ccc(C)cc2)S(=O)(=O)c2c(C)noc2C)cc1	none (no result: Beta apoptosis)
CC(=O)Nc1ccc2nc(-c3ccncc3)[nH]c2c1	none (no result: Beta apoptosis)
O=C(c1cc(COc2ccc(F)cc2Cl)on1)N1CCSCC1	none
NS(=O)(=O)c1ccc(CCNC(=O)COC(=O)CCSc2ccc(Cl)cc2)cc1	none
C=CCc1ccccc1OCC(=O)N/N=C/c1ccc(OC(C)=O)cc1OC(C)=O	Mdm2-MdmX inh 52.0, CSC inhib 76.6 | Mdm2 MdmX conf 51.0 | FLuc counter 37.3
COc1cccc(Cn2c(-c3nonc3N)nc3ccccc32)c1	Mdm2-MdmX inh 54 | Mdm2 MdmX conf 56 | FLuc counter 70
O=C(Nc1ccc(-c2csc(Nc3ccc(Cl)cc3)n2)cc1)c1ccccc1	none (no result: SKKanGAS inh)
Cc1[nH]c(C)c(S(=O)(=O)NCc2ccc(F)cc2)c1C(=O)N1CCCCC1	none
COc1ccc(-c2cc(=O)oc3c(C)c(O)ccc23)cc1	Mdm2-MdmX inh 65 | Mdm2 MdmX conf 81 | FLuc counter 53
c1ccc2c(c1)c1c(c3ccccc32)CN2CCCC2C1 (centres undefined)	none (no result: Mdm2-MdmX inh, Beta apoptosis, SKKanGAS inh, CSC inhib)
c1ccc2c(-c3cccc4nccn34)cncc2c1	none (no result: GRIN3A LBD mod, Mdm2-MdmX inh, Beta apoptosis, SKKanGAS inh, CSC inhib)
O=C(/C=C/c1ccccc1)c1ccc2c(c1)OCCCCO2	none
Cc1sc(NC(=O)c2ccco2)nc1-c1ccc2c(c1)CC(C)N2C(=O)C1CC1 (centres undefined)	Mdm2-MdmX inh 85 | Mdm2 MdmX conf 55 | FLuc counter 53
CCCCNc1c(-c2ccc(OC)c(SC3CCCCC3)c2)nc2ccc(Cl)cn12	none (no result: SKKanGAS inh)
O=C(Nc1ccc(Cl)cc1)c1nc[nH]c1C(=O)NCCCCNC(=O)c1[nH]cnc1C(=O)Nc1ccc(Cl)cc1	GRIN3A LBD mod 26, Mdm2-MdmX inh 99 (no result: SKKanGAS inh) | Mdm2 MdmX conf 73 | FLuc counter 69
C[C@H]1CN([C@@H](C)CO)C(=O)CCCn2cc(nn2)CO[C@@H]1CN(C)S(=O)(=O)c1cccc(F)c1	none (no result: GRIN3A LBD mod, Mdm2-MdmX inh, Beta apoptosis, SKKanGAS inh, CSC inhib)
COc1cc(Cn2c(-c3nonc3N)nc3ccccc32)ccc1C	Mdm2-MdmX inh 55 | Mdm2 MdmX conf 62 | FLuc counter 46
COC(=O)COc1ccc(S(=O)(=O)Nc2ccc3c(c2)OCO3)cc1Cl	Mdm2-MdmX inh 52 | Mdm2 MdmX conf inactive
O=[N+]([O-])CC(c1ccc(F)cc1)c1c[nH]c2ccccc12 (centres undefined)	Mdm2-MdmX inh 63 | Mdm2 MdmX conf 66 | FLuc counter 42
COc1cc(CC(=O)Nc2sc3c(c2C(N)=O)CCCC3)cc(OC)c1OC	none
Cc1ccc([N+](=O)[O-])cc1-c1ccc(/C=N/NC(=O)c2cc3c(ccc4ccccc43)o2)o1	none
CCCCn1c(=N)n(CCOc2ccc(C)cc2)c2ccccc21	Mdm2-MdmX inh 63 | Mdm2 MdmX conf inactive | FLuc counter 63
CCCCCCOC(=O)C(C#N)c1nc2ccccc2nc1N1CCN(CC)CC1 (centres undefined)	Mdm2-MdmX inh 59.7 | Mdm2 MdmX conf inactive | FLuc counter 69.7
CCC(=O)NC(c1ccc(OC)cc1)c1cc(Cl)c2cccnc2c1O (centres undefined)	Mdm2-MdmX inh 79, Beta apoptosis 96, CSC inhib 119 | Mdm2 MdmX conf 81 | FLuc counter inactive
COc1ccccc1-c1ccc2nnc(SC)n2n1	none
Cc1nc2c(c(C)nn2-c2ccccc2)c(C)c1CCC(=O)Nc1ccc(CN2CCCC2)cc1	Mdm2-MdmX inh 63.8 | Mdm2 MdmX conf inactive | FLuc counter 53.0
COc1cc(/C=C(\C#N)c2[nH]nc(N)c2C#N)cc(OC)c1O	Mdm2-MdmX inh 64.6 | Mdm2 MdmX conf inactive
COc1ccc(OCC(O)Cn2c(=N)n(CCN3CCCCC3)c3ccccc32)cc1 (centres undefined)	Mdm2-MdmX inh 53 (no result: SKKanGAS inh) | Mdm2 MdmX conf 41 | FLuc counter 77
O=c1c2ccccc2sc2ccc(C#CC3(O)CCCCC3)cc12	Mdm2-MdmX inh 94 | Mdm2 MdmX conf 94 | FLuc counter inactive
Cc1cc(C(=O)N/N=C/c2cc(Br)cc(Br)c2OC(=O)c2cccc(F)c2)n[nH]1	Mdm2-MdmX inh 51.1, Beta apoptosis 96.9, CSC inhib inconclusive | Mdm2 MdmX conf 63.6 | FLuc counter 43.0
O=C(Nc1ccc(-c2csc(Nc3cccc(C(F)(F)F)c3)n2)cc1)c1cc([N+](=O)[O-])cc(C(F)(F)F)c1	GRIN3A LBD mod 21, Mdm2-MdmX inh 68, Beta apoptosis 111, SKKanGAS inh 53, CSC inhib 88 | Mdm2 MdmX conf inactive
CCn1c(SCC(=O)NCc2ccccc2)nnc1-c1cccnc1	none
COc1ccc(-c2sc3cc4c(cc3c2-c2ccc(OCCN3CCCCC3)cc2)OCO4)cc1	Mdm2-MdmX inh 70.1 (no result: Beta apoptosis, SKKanGAS inh, CSC inhib) | Mdm2 MdmX conf inactive
COc1ccc(-c2cc(=O)oc3cc(O)ccc23)cc1	Mdm2-MdmX inh 63 | Mdm2 MdmX conf 46 | FLuc counter 40

High-throughput results: PubChem, several laboratories
